Seven sequences from paper PMC4081100, “A DNA-binding-site landscape and regulatory network analysis for NAC transcription factors in Arabidopsis thaliana” can be followed below.

What all share (assay): universal protein binding microarray (PBM); transcription factors of Arabidopsis thaliana; high values mean tight binding
Holding throughout (conditions): protein: recombinant; tags: GST; chain copies: 2; dsDNA, one strand shown

The target of assay [1] is T1, GST-ANAC092(1-176) (Arabidopsis thaliana, UniProt Q9FKA0 1-176).
T1 sequence: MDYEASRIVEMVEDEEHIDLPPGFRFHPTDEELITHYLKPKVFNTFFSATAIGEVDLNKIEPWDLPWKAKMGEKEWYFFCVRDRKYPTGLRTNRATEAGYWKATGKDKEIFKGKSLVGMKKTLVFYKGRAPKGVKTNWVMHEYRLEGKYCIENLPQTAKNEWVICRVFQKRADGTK
An outline of the steps:
(§1)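 GST-tagged NAC-domain, full-length or DNA-binding-domain proteins were induced in cells, with zinc acetate added for zinc-finger proteins. They were purified on glutathione–Sepharose 4B and quantified by A280 or anti-GST western blot. Each was applied at 200 to 500 nM final, in duplicate, to custom all-10-mer Agilent 4 × 180K arrays made double-stranded by primer extension, with gapped and ungapped 8-mers scored. Binding is the normalised enrichment score (E-score).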

The target in assay [2] is GST-NTL6(1-168) (Arabidopsis thaliana, UniProt Q9SCK6 1-168). An outline of the steps: as §1
Assay [3] has as its target T2, GST-ANAC019 NAC domain (Arabidopsis thaliana, UniProt Q9C932 14-162).
T2 sequence: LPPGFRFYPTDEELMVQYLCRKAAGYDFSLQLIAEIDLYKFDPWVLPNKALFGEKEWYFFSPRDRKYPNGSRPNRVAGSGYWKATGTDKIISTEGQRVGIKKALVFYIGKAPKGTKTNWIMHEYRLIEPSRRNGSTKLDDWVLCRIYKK
The method, boiled down:
as §1

The target of assay [4] is T3, GST-ANAC055(1-171) (Arabidopsis thaliana, UniProt Q9LDY8 1-171).
T3 sequence: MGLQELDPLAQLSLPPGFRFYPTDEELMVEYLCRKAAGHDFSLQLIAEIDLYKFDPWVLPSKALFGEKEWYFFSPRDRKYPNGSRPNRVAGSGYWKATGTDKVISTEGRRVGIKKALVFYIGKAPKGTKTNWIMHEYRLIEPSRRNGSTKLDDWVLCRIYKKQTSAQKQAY
The method, boiled down:
as §1

Assay [5] concerns the target T4, GST-ATAF1 NAC domain (Arabidopsis thaliana, UniProt Q39013 7-158).
T4 sequence: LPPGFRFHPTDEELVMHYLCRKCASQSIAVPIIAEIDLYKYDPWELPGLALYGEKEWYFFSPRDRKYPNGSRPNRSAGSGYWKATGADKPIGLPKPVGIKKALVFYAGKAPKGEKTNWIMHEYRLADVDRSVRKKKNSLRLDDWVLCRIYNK
An outline of the steps:
as §1

The target of assay [6] is T5, GST-ANAC092(1-285) full length (Arabidopsis thaliana, UniProt Q9FKA0 1-285).
T5 sequence: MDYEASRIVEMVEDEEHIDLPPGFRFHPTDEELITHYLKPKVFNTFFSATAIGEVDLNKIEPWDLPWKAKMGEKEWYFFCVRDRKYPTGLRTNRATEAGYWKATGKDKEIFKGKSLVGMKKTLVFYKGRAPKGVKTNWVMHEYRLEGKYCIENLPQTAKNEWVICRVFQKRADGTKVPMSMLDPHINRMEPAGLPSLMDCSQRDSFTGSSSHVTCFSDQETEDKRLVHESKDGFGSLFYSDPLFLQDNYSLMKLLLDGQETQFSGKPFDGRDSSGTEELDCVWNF
The method, boiled down:
as §1

Assay [7] addresses T6, GST-NAP(1-166) (Arabidopsis thaliana, UniProt O49255 1-166).
T6 sequence: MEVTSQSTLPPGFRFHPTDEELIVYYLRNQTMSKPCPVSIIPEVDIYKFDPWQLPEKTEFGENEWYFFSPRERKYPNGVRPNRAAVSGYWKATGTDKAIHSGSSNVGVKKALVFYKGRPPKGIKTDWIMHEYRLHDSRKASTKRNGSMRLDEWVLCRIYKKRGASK
The method, boiled down: as §1

For assay [8], the target named is T7, GST-NST2(1-184) (Arabidopsis thaliana, UniProt Q9M274 1-184).
T7 sequence: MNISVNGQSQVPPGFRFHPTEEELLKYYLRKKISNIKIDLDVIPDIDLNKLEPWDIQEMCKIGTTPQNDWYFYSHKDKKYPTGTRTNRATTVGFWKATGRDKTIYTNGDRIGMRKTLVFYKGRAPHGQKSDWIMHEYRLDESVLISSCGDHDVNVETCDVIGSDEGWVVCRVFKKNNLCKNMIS
The method, boiled down:
as §1

Assay [9] has as its target T8, GST-SND1(1-203) (Arabidopsis thaliana, UniProt Q9LPI7 1-203).
T8 sequence: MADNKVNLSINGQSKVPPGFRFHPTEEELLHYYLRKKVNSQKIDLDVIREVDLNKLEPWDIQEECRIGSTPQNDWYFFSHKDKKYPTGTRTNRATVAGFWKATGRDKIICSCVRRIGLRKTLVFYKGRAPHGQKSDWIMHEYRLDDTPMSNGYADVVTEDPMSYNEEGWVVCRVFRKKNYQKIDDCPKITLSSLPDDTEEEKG
The method, boiled down:
as §1

Assay [10] concerns the target T9, GST-VND3 NAC domain (Arabidopsis thaliana, UniProt Q9FH59 12-162).
T9 sequence: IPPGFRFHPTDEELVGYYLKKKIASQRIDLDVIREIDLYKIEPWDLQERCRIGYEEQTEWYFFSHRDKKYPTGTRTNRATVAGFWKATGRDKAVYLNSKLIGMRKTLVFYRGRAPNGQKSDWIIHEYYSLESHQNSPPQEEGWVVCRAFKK
The method, boiled down: as §1

For assay [11], the target named is T10, GST-VND7 NAC domain (Arabidopsis thaliana, UniProt Q9C8W9 9-158).
T10 sequence: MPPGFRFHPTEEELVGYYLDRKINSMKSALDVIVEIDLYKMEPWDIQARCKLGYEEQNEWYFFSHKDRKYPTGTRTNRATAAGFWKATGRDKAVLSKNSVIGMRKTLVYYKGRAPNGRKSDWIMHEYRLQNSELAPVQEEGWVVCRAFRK
The method, boiled down:
as §1

Assay [12] has as its target T11, GST-NTL8 NAC domain (Arabidopsis thaliana, UniProt Q9XIN7 14-156).
T11 sequence: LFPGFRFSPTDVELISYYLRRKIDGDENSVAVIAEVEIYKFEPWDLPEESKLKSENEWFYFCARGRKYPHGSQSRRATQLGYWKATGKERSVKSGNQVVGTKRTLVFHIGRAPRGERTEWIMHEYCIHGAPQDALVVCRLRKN
The method, boiled down:
as §1

Chain of GST-NTL6(1-168) (Q9SCK6 1-168): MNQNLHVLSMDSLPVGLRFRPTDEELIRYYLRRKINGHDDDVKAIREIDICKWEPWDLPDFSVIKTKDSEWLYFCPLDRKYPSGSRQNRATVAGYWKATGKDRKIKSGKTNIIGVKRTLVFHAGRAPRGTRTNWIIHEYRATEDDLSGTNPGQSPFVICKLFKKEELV

As to ACGTCACT, the binding signal was found to be 0.383 E-score in [1]; 0.0658 E-score in [2]; 0.365 E-score in assay [3]; 0.342 E-score in assay [4]; 0.354 E-score in assay [5]; 0.406 E-score in assay [6]. The binding signal was 0.354 E-score in assay [7]; 0.234 E-score in assay [8]; 0.314 E-score in assay [9]; 0.355 E-score in [10]; 0.328 E-score in assay [11].

For the sequence AAACGTGT, the binding signal in [1] was 0.424 E-score; in assay [2], 0.0946 E-score; in assay [3] it was 0.269 E-score; in [4], 0.33 E-score; in [5], 0.339 E-score; in [6] it was 0.435 E-score. The binding signal in [7] turned out to be 0.249 E-score; in [8], 0.275 E-score; in [9], 0.214 E-score; in [10], 0.328 E-score; in assay [11], 0.306 E-score.

As for TAGCGTAA, the binding signal in assay [1] amounted to 0.453 E-score; in [2], 0.123 E-score; in assay [3], 0.0774 E-score; in assay [4], 0.173 E-score; in [5], 0.281 E-score; in assay [6], 0.454 E-score. Besides, the binding signal in assay [7] was 0.221 E-score; in [8] it was 0.412 E-score; in [9], 0.492 E-score; in assay [10], 0.297 E-score; in [11] it was 0.347 E-score.

ATAGCGTG: the binding signal in assay [1] worked out at 0.464 E-score; in assay [2] it was 0.0569 E-score; in [3], 0.174 E-score; in assay [4], 0.167 E-score; in [5], 0.128 E-score; in assay [6], 0.47 E-score. Besides, the binding signal in assay [7] came to 0.105 E-score; in [8], 0.332 E-score; in [9], 0.418 E-score; in assay [10] it was 0.218 E-score; in assay [11], 0.15 E-score.

AACGTAAC: the binding signal in assay [1] came to 0.335 E-score; in [2], 0.15 E-score; in assay [3], 0.15 E-score; in [4] it was 0.212 E-score; in [5], 0.253 E-score; in assay [6], 0.37 E-score. Moreover, the binding signal in assay [7] is 0.315 E-score; in assay [8], 0.324 E-score; in [12], 0.143 E-score; in [9], 0.419 E-score; in [10], 0.278 E-score; in assay [11], 0.269 E-score.

For the sequence GTTTCGTA, the binding signal in assay [1] is 0.375 E-score; in assay [2] it was 0.0501 E-score; in assay [3] it was 0.0919 E-score; in assay [4], 0.15 E-score; in assay [5] it was 0.173 E-score; in assay [6] it was 0.405 E-score. For the same sequence, the binding signal in assay [7] amounted to 0.185 E-score; in assay [8], 0.163 E-score; in assay [12] it was 0.0561 E-score; in assay [9], 0.318 E-score; in assay [10] it was 0.293 E-score; in [11], 0.124 E-score.

As for CACACGCA, the binding signal worked out at 0.453 E-score in assay [1]; 0.0743 E-score in assay [2]; 0.389 E-score in assay [3]; 0.321 E-score in assay [4]; 0.248 E-score in assay [5]; 0.47 E-score in assay [6]. Moreover, the binding signal in assay [7] was 0.375 E-score; in assay [8], 0.229 E-score; in assay [12], 0.141 E-score; in assay [9], 0.327 E-score; in assay [10], 0.375 E-score; in assay [11], 0.353 E-score.
